Assay [1] can be described thus: antimalarial activity against Dd2 strain (AID 2302;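 active means growth inhibition above 50% at the single 2 µM test dose, taken to imply half-maximal potency below 2 µM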;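 further: 0% = DMSO untreated growth and 100% = chloroquine plus artemisinin killed control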). Particulars: P. falciparum Dd2 in RBCs, LDH growth readout, 72 h; at 2 µM; stronger effect = higher value.
Assay [2] can be described thus: human hepatoma cell viability loss – ATP luminescence, cytotoxicity control for P. falciparum antimalarial project, primary screen (AID 2303;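 active means inhibition above 50%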;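 further: 0% = DMSO wells and 100% = digitonin-killed cells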). Particulars: HepG2 viability, 24-48 h, at 10 µM, stronger effect = higher value.
Assay [3] addresses L-lactate dehydrogenase (Plasmodium falciparum (isolate CDC / Honduras)) (UniProt Q27743). In words: PfLDH activity inhibition – cell lysate, 3D7 strain, counter-screen for P. falciparum growth inhibition project (AID 2304).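 Further: 0% = vehicle and 100% = reference inhibitor.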 Particulars: P. falciparum 3D7 crude extract, LDH APAD/NBT absorbance; at 2 µM; stronger effect = higher value.
Assay [4] is described as follows: inhibition of 3D7 malaria parasite growth – strain 3D7 (AID 2306).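 Further: 0% = DMSO wells and 100% = chloroquine plus artemisinin control wells.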 Particulars: P. falciparum 3D7 erythrocytic growth, LDH absorbance, 72 h; at 2 µM; stronger effect = higher value.
The target in assay [5] is Calcium-dependent protein kinase 1 (Plasmodium falciparum (isolate 3D7)) (UniProt P62344). As to the kind of experiment: PfCDPK1 kinase inhibitors, biochemical, TCAMS library (AID 1159585; cut-off not given, nearly all actives have IC50 up to about 0.98 µM;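 further: inhibitors leave more ATP so luminescence rises with inhibition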). Particulars: recombinant PfCDPK1, Kinase-Glo ATP depletion luminescence.
Chain of Calcium-dependent protein kinase 1 (Plasmodium falciparum (isolate 3D7)) (P62344 whole entry, looked up): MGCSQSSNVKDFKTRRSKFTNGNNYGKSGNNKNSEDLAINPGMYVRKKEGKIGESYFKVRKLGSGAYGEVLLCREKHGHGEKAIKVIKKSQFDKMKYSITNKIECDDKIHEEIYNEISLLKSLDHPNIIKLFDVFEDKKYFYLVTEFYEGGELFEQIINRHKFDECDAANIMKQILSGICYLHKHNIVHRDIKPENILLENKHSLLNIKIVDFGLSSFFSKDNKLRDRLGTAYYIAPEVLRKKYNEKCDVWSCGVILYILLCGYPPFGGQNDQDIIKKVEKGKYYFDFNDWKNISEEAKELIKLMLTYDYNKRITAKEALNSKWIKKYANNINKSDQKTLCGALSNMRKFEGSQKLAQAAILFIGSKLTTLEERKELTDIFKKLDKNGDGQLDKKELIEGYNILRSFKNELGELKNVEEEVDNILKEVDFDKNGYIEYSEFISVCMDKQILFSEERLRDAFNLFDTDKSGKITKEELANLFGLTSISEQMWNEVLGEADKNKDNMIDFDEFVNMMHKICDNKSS
Assay [6] has as its target Plasmodium falciparum protein kinase 6 (PK6, PF3D7_1337100) (UniProt Q8IDW1). As to the kind of experiment: PfPK6 kinase inhibitors, biochemical, TCAMS library (AID 1159586). Particulars: recombinant PfPK6, Kinase-Glo ATP depletion luminescence.
Assay [7] deals with Protein kinase 7 (PK7), Plasmodium falciparum 3D7 (PF3D7_0213400) (UniProt Q7YTF7). As to the kind of experiment: inhibition of Plasmodium PK7 catalytic activity – biochemical, TCAMS antimalarial set, Kinase-Glo luminescence (AID 1159587). Particulars: recombinant PfPK7, Kinase-Glo ATP depletion luminescence.
Chain of Protein kinase 7 (PK7), Plasmodium falciparum 3D7 (PF3D7_0213400) (Q7YTF7 1-343): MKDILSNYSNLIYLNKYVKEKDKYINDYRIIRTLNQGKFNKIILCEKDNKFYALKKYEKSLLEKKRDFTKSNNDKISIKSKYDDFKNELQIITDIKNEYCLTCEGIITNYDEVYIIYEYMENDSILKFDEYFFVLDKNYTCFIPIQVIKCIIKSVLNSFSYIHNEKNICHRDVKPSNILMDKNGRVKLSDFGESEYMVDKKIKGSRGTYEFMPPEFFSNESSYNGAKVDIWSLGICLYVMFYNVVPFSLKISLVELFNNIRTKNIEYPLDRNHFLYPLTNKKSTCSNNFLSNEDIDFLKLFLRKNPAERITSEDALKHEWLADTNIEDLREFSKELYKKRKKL
For assay [8], the target named is Calcium-dependent protein kinase 4 (Plasmodium falciparum (isolate 3D7)) (UniProt Q8IBS5). As to the kind of experiment: PfCDPK4 kinase inhibitors, biochemical, TCAMS library (AID 1159588; cut-off not given, nearly all actives have IC50 up to about 0.91 µM). Particulars: recombinant PfCDPK4, Kinase-Glo ATP depletion luminescence.
Chain of Calcium-dependent protein kinase 4 (Plasmodium falciparum (isolate 3D7)) (Q8IBS5 whole entry, looked up): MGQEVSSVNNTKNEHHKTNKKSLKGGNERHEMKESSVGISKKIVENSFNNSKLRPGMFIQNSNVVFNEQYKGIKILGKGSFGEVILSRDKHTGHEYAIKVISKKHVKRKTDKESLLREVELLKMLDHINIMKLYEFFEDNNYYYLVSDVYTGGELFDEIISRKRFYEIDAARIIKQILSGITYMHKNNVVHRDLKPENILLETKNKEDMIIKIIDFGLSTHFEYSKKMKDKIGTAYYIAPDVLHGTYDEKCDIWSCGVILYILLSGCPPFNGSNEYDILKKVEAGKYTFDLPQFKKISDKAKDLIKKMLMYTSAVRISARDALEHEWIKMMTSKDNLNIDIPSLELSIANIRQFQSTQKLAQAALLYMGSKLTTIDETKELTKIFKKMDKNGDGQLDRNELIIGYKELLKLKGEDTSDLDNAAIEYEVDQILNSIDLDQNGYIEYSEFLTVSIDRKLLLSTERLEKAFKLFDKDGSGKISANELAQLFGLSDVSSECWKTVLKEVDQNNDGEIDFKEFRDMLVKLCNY

Unmarked numbers belong to inactive results. For some of these results: Results with a measured potency or affinity are listed apart. Calls of active or inactive are those of the source. Unless noted, how the calls were made is not given here.

Chain of Plasmodium falciparum protein kinase 6 (PK6, PF3D7_1337100) (Q8IDW1 1-305): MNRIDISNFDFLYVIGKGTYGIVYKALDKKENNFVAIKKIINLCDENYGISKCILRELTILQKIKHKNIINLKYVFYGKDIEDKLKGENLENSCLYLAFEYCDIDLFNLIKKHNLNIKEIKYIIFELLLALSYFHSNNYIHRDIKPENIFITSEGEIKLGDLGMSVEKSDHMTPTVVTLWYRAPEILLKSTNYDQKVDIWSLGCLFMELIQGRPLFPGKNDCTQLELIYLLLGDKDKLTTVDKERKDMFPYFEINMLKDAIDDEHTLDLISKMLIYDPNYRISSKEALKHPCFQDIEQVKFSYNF
Chain of L-lactate dehydrogenase (Plasmodium falciparum (isolate CDC / Honduras)) (Q27743 whole entry, looked up): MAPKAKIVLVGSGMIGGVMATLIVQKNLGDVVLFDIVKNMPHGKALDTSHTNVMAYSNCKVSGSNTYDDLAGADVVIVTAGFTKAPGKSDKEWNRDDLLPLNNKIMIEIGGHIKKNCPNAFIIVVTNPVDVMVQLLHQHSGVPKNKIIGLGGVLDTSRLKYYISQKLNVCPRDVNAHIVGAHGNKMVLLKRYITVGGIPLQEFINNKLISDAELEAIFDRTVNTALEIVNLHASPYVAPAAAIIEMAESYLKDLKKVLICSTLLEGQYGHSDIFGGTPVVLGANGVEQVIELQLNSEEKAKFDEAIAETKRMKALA

For `O=C(C=CC(=O)N1CCCCC1)NCc1ccccc1`, the growth inhibition in assay [1] is -3%; in assay [4], 100% (active). Further, the inhibition in assay [2] is 6%; in assay [3] it was -2%. The outcome in assay [5], in assay [6], in assay [7] and in assay [8] was inactive.
Regarding `CC(C)COc1ccc(Cl)cc1Cc1ccc(-c2nc3ccc(Br)cc3[nH]2)o1`, the growth inhibition is 75% (active) in assay [1] and 80% (active) in assay [4]. The inhibition in assay [2] is 19%; in assay [3], -3%. In addition, the result in assay [5], in assay [6], in assay [7] and in assay [8] was inactive.
Consider `CCCC(CNCc1cccc(OCC)c1)CNc1cc(=O)c2ccccc2[nH]1` (stereo not given), for which the growth inhibition in assay [1] was 97% (active); in assay [4] it was 101% (active). Moreover, the inhibition in assay [2] is -4%; in assay [3], 4%. Further, the result in assay [5], in assay [6], in assay [7] and in assay [8] was inactive.
With `Cc1cccc2[nH]c(-c3cccc(-c4cccc(CN5CCC(CO)CC5)c4)c3)nc12`, the growth inhibition in assay [1] was 90% (active); in assay [4] it was 101% (active). Besides, the results for the inhibition in assay [2] and in assay [3] were 4% and -6%, respectively. Further, the result in assay [5], in assay [6], in assay [7] and in assay [8] was inactive.
`COc1ccc(CN(C)CCCOc2ccc(NC(=O)C=Cc3ccc(C(C)(C)C)cc3)cc2)cc1OC`: the growth inhibition is 87% (active) in assay [1] and 101% (active) in assay [4]. Further, the values for the inhibition in assay [2] and in assay [3] were 14% and 2%, respectively. In addition, the result in assay [5], in assay [6], in assay [7] and in assay [8] was inactive.
Take `COc1ccc(C[C@@H](N)C(=O)N[C@H]2[C@@H](O)[C@H](n3cnc4c(N(C)C)ncnc43)O[C@@H]2CO)cc1`: the growth inhibition in assay [1] was 100% (active); in assay [4], 101% (active). The inhibition in assay [2] was 99% (active); in assay [3], 0%. In addition, the outcome in assay [5], in assay [6], in assay [7] and in assay [8] was inactive.
For `O=C(Nc1ccccc1)N1CCOC(CCN2CCC(F)(F)CC2)(c2ccc(Cl)c(Cl)c2)C1` (stereo not given), the figures for the growth inhibition in assay [1] and in assay [4] were 100% (active) and 102% (active), respectively. Further, the inhibition is 20% in assay [2] and 3% in assay [3]. For the same molecule, the outcome in assay [5], in assay [6], in assay [7] and in assay [8] was inactive.
As for `O=S1N=C(NCCCN(Cc2cccs2)c2ccccn2)C(NCc2ccccc2)=N1` (stereo not given), the values for the growth inhibition in assay [1] and in assay [4] were 25% and 92% (active), respectively. Moreover, the inhibition was 10% in assay [2] and 0% in assay [3]. Moreover, the result in assay [5], in assay [6], in assay [7] and in assay [8] was inactive.
On to `CCCCC1(NC(=O)[C@@H](Nc2ccc(C#N)c3ccccc23)C2CCCCC2)CCCCC1`, for which the values for the growth inhibition in assay [1] and in assay [4] were 84% (active) and 91% (active), respectively. Also, the inhibition in assay [2] is 8%; in assay [3], 0%. Further, the result in assay [5], in assay [6], in assay [7] and in assay [8] was inactive.
Take `O=C(Cn1nc(Br)nc1[N+](=O)[O-])NCC1CCCCC1`: the growth inhibition in assay [1] was 57% (active); in assay [4], 96% (active). Further, the inhibition is -8% in assay [2] and -5% in assay [3]. The result in assay [5], in assay [6], in assay [7] and in assay [8] was inactive.
Consider `Cc1nc(N)nc(N)c1CCCOc1cccc(Cl)c1`, for which the growth inhibition in assay [1] was -1%; in assay [4], 96% (active). Further, the results for the inhibition in assay [2] and in assay [3] were 16% and -4%, respectively. Moreover, the outcome in assay [5], in assay [6], in assay [7] and in assay [8] was inactive.
Regarding `CC(O)C1CCCCN1C(=O)c1cccc(-c2cccc(-c3nc4ccc(C(F)(F)F)cc4[nH]3)c2)c1` (stereo not given), the growth inhibition in assay [1] and in assay [4] was 100% (active) each time. The inhibition in assay [2] was 32%; in assay [3], -5%. Also, the result in assay [5], in assay [6], in assay [7] and in assay [8] was inactive.
For `NC1=NC2(CCCCC2)N(OCCCOc2cccc3ccccc23)C(N)=N1`, the figures for the growth inhibition in assay [1] and in assay [4] were 96% (active) and 95% (active), respectively. Further, the inhibition in assay [2] was 67% (active); in assay [3] it was -2%. Further, the outcome in assay [5], in assay [6], in assay [7] and in assay [8] was inactive.
Consider `O=C(Nc1ccc(C(F)(F)F)cc1)c1cccc(S(=O)(=O)NC2CCN(CC3CCCCC3)CC2)c1`, for which the growth inhibition in assay [1] is 12%; in assay [4] it was 99% (active). Further, the inhibition in assay [2] was 18%; in assay [3], -3%. Besides, the result in assay [5], in assay [6], in assay [7] and in assay [8] was inactive.
As to `Cc1cccc(C(=O)N2CCN(Cc3cccc(NC(=O)c4cccs4)c3)CC2)c1`, the growth inhibition in assay [1] and in assay [4] was 95% (active) throughout. For the same molecule, the results for the inhibition in assay [2] and in assay [3] were 5% and 0%, respectively. Besides, the result in assay [5], in assay [6], in assay [7] and in assay [8] was inactive.
As for `O=C(CC(=O)Nc1cc(Cl)cc(Cl)c1)Nc1cc(Cl)cc(Cl)c1`, the growth inhibition in assay [1] is 96% (active); in assay [4] it was 95% (active). Also, the inhibition in assay [2] was -4%; in assay [3], -2%. The result in assay [5], in assay [6], in assay [7] and in assay [8] was inactive.
For `Cc1cc2ncn(-c3nccc(NCc4cccnc4)n3)c2cc1C`, the growth inhibition in assay [1] was 98% (active); in assay [4] it was 99% (active). Further, the inhibition in assay [2] was -2%; in assay [3], -4%. For the same molecule, the result in assay [5], in assay [6], in assay [7] and in assay [8] was inactive.
As for `O=[N+]([O-])c1cccc(Nc2nccc(-c3cnn4ncccc34)n2)c1`, the growth inhibition was 74% (active) in assay [1] and 87% (active) in assay [4]. The inhibition is 33% in assay [2] and -1% in assay [3]. The outcome in assay [5], in assay [6], in assay [7] and in assay [8] was inactive.
Consider `CN(C)CCOc1ccc(-c2cc(-c3ccc(Cl)c(O)c3)c(-c3ccncc3)o2)cc1`, for which the growth inhibition is 99% (active) in assay [1] and 102% (active) in assay [4]. Besides, the inhibition in assay [2] is 39%; in assay [3] it was 2%. Also, the outcome in assay [5], in assay [6], in assay [7] and in assay [8] was inactive.
As to `COc1ccc(CCn2c(=N)c(C(=O)NC3CCCC3)cc3c(=O)n4ccccc4nc32)cc1`, the results for the growth inhibition in assay [1] and in assay [4] were 34% and 99% (active), respectively. In addition, the inhibition in assay [2] was 11%; in assay [3], 1%. In addition, the outcome in assay [5], in assay [6], in assay [7] and in assay [8] was inactive.

The record behind these values is PubChem BioAssay.
